Only some compounds are listed: those with a hit (about 1.9% of all), similar ones and a draw of the others.
APP 5UTR inh: APP translation inhibition | SH-SY5Y APP 5'UTR-luciferase reporter, luminescence | inhibition, % at 2 µM | 0.82% of 190,000 active | AID 1285;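 active = inhibition above a set limit, derived from the sample mean plus 3 SD, cut at about 45% in these data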
IEC-6 cytotox: counter-screen for KLF5 inhibitors: cytotoxicity in IEC-6 cells. IEC-6 cytotoxicity, luminescence viability. inhibition, % at 5 µM. 0.78% of 290,000 active; in the data active = inhibition above about 22%
BaF3 parental: reduces parental Ba/F3 cell viability, JAK2V617F counter-screen. CellTiter-Glo ATP luminescence. inhibition, % at 5.6 µM. 1.1% of 220,000 active;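 active = inhibition above a per-campaign cutoff, the mean inhibition of all tested compounds plus 3 SD, cut at about 27% in these data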
Ba/F3 V617F tox: lowers viability of Ba/F3 cells expressing EpoR and JAK2V617F. ATP luminescence. inhibition, % at 5.6 µM. 1.1% of 220,000 active;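 active = inhibition above the campaign mean plus 3 SD over all tested compounds, cut at about 24% in these data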;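 note: cytokine-independent growth of Ba/F3 cells driven by EpoR plus mutant JAK2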
KLF5 inhibitor: kruppel-like factor 5 inhibition; inhibition, % at 5 µM; AID 1700; 0.23% of 290,000 active; DLD-1 KLF5 promoter-luciferase reporter, luminescence;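 active = inhibition above a per-plate limit of that plate's mean compound inhibition plus 3 SD, cut at about 60% in these data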;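 note: higher means less KLF5 promoter-driven luciferase light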
Numbers stand for hits; - = inactive; . = no result given.

SMILES | APP 5UTR inh | IEC-6 cytotox | BaF3 parental | Ba/F3 V617F tox | KLF5 inhibitor
CSc1ncc(Cl)c(C(=O)Nc2cccc3ccccc23)n1 | - | - | - | - | -
COc1cccc(/C=N/Nc2ncnc3c2ncn3Cc2ccccc2)c1O | 88 | - | 59 | 71 | -
O=P(O)(O)c1cc(-c2ccccc2)oc1-c1ccccc1 | . | - | 28 | - | -
CC(=O)c1cc2c(cc1NS(=O)(=O)c1ccc3c(c1)OCCO3)OCO2 | - | - | - | - | -
CC(=O)OCc1nc2sc(C)c(C)c2c(=O)[nH]1 | 59 | - | - | - | -
Cc1cccc(CSC(=N)N)c1 | - | - | - | - | -
CN(C)c1ccc(CNc2ccc3c(c2)ncn3C)cc1 | - | - | 33 | - | -
CCOC(=O)c1ccc(OCCOc2cccc(C)c2)cc1 | . | - | . | . | -
Cc1ccc(NC(=O)CCNS(=O)(=O)c2ccc3c(c2)CCC(=O)N3)cc1 | . | - | . | . | -
CCC(C)NCC(=O)Nc1cc(S(=O)(=O)N(CC)c2ccccc2)ccc1Cl (stereo unspecified) | - | - | 46 | - | -
COc1ccc(Nc2nc(-c3cc4cccc(OC)c4oc3=O)cs2)cc1 | - | - | - | - | -
O=C(Cn1c2[n+](c3ccc(C(F)(F)F)cc31)CCCCC2)c1cccc([N+](=O)[O-])c1 | - | - | 80 | - | -
O=C(CCCn1c(=S)[nH]c2cc3c(cc2c1=O)OCO3)N1CCN(c2ncccn2)CC1 | - | - | 57 | 64 | -
Oc1ccccc1-c1nnc(SCCN2CCOCC2)n1Cc1ccccc1 | - | - | 83 | 94 | -
CN1/C(=C/C(=O)c2nc(S(C)(=O)=O)ncc2Cl)C(C)(C)c2ccccc21 | 56.6 | - | 92.0 | 87.5 | -
CCOc1ccc(Nc2ncnc3c2cnn3C)cc1 | . | - | . | . | -
CCOc1cc(CNCCc2ccc(S(N)(=O)=O)cc2)ccc1OCC(=O)NC(C)(C)C | - | - | - | - | -
CCN(Cc1cc(=O)[nH]c2ccccc12)C(=O)c1ccc(C)cc1 | . | - | - | - | -
Fc1ccc2[nH]c3c(c2c1)CN(C(=S)NCc1ccccc1)CC3 | . | - | - | - | -
O=C(C[n+]1cc(-c2ccccc2)n2c1CCCCC2)c1ccc(Br)cc1 | - | - | 73 | 61 | -
COc1ccc2c(c1)c(/C=N/Nc1nc3ccccc3[nH]1)c(C)n2C | . | - | 53 | - | -
CCOC(=O)CS(=O)(=O)c1nc(-c2ccccc2)cc(C(F)(F)F)n1 | 57 | 28 | - | 79 | -
O=C(CN(Cc1ccccc1)S(=O)(=O)c1ccccc1)N/N=C/c1ccc2c(c1)OCO2 | - | - | - | - | -
COc1ccc(C(=O)NCc2ccccn2)cc1 | - | - | - | - | -
COc1ccc(CCn2c(N)c(C(=O)NCc3ccco3)c3nc4ccccc4nc32)cc1 | - | - | 38 | 37 | -
SMILES | APP 5UTR inh | IEC-6 cytotox | BaF3 parental | Ba/F3 V617F tox | KLF5 inhibitor
CCOC(=O)CS(=O)(=O)c1nc(-c2ccc(F)cc2)cc(C(F)(F)F)n1 | 61 | - | - | - | -
O=[N+]([O-])c1ccc(Nc2ccccc2)c2nonc12 | . | - | . | . | -
O=C(Cn1cnc2cc([N+](=O)[O-])ccc2c1=O)NC1CCS(=O)(=O)C1 (stereo unspecified) | - | - | - | - | -
CCN(CC)c1ccc(NC2=C(Cl)C(=O)c3ccccc3C2=O)cc1 | 96 | - | - | - | -
CCCOc1ccc(CSc2nc3ccccc3[nH]2)cc1 | - | - | 44 | - | -
Cc1[nH][nH]c(=O)c1C(c1c(C)[nH][nH]c1=O)c1cn(Cc2ccc(Cl)c(Cl)c2)c2ccccc12 | 81 | - | - | - | -
COC(=O)c1sc(S(=O)(=O)N2CCCCC2C(=O)O)c(C(=O)OC)c1C (stereo unspecified) | 59 | - | - | - | -
Cc1cc(NC(=O)CSc2cn(CC(=O)N(C(C)C)C(C)C)c3ccccc23)no1 | . | - | . | . | -
CCCSc1cc(NCCOC(=O)CCC)c([N+](=O)[O-])c2nonc12 | - | - | - | - | -
CCCn1c2c(c(=N)c3c1CCC3)CCC2 | . | - | 54.4 | 46.4 | -
O=C1CN(C(=O)COC(=O)c2oc3ccccc3c2COc2ccccc2)c2ccccc2N1 | 45.4 | - | - | - | -
O=C(Nc1nnc(-c2ccc3c(c2)CCCC3)o1)c1c(F)cccc1F | - | - | 61 | - | -
O=C(Nc1nc2ccccc2[nH]1)c1ccc([N+](=O)[O-])cc1 | - | - | - | - | -
O=C(NCC1CCN(c2ccc(S(=O)(=O)N3CCOCC3)cc2)CC1)Nc1ccccc1F | . | - | . | . | -
O=C(O)COc1ccc(-c2nccc(-c3ccccn3)n2)cc1 | 63 | - | - | - | -
S=C(Nc1cccnc1)NC1CC2CCC1C2 (stereo unspecified) | . | - | . | . | -
COc1ccc(C(=O)NCCc2c[nH]c3ccccc23)cc1[N+](=O)[O-] | . | - | . | . | -
COc1ccc(NC2CCCN(C(=O)c3cn(C)c4ccccc34)C2)cc1 (stereo unspecified) | . | - | . | . | -
CC(C)(C)C(=O)/C(=C/c1ccncc1)n1cncn1 | 58 | - | 75 | 91 | -
Oc1ccc(Br)cc1/C=N/Nc1nc(N2CCCCC2)nc(N2CCOCC2)n1 | - | - | - | - | -
CCN1/C(=C/c2cc[n+](CCCS(=O)(=O)[O-])c3ccccc23)Sc2ccccc21 | - | - | - | - | -
O=C(Nc1ccccc1C(F)(F)F)c1c(F)cccc1Cl | - | - | - | - | -
CCN1CCN(CCCN(Cc2ccco2)C(=S)Nc2cc(Cl)ccc2C)CC1 | - | - | 69 | 63 | -
COc1ccccc1-c1nnc2sc(-c3cc4ccccc4o3)nn12 | - | 58.1 | 79.7 | 88.2 | -
CC1=CC(C)C(C[N+]2(C)CCCCC2)C(C)C1 (stereo unspecified) | - | - | 61 | 39 | -
SMILES | APP 5UTR inh | IEC-6 cytotox | BaF3 parental | Ba/F3 V617F tox | KLF5 inhibitor
O=C(Nc1cc(=O)[nH]c(=O)[nH]1)c1cccc(Br)c1 | - | - | 37 | - | -
Nc1cc2c3c(cccc3c1)C(=O)N(CCN1CCCC1)C2=O | . | 61.6 | 83.4 | 97.2 | -
CCSc1nnc(-c2ccc(S(=O)(=O)N3CCCC3)cc2)n1C | 73 | - | - | - | -
CCOC(=O)c1ccccc1NC(=O)CN(c1ccc(OCC)cc1)S(C)(=O)=O | 52 | - | 37 | 27 | -
COc1ccc(NC(=O)CS(=O)CC(=O)Nc2ccc(-n3cnnn3)c(C)c2)cc1 (stereo unspecified) | . | - | . | . | -
O=c1cc(Nc2ccc3c(c2)OCCO3)[nH]c(=O)n1C1CCCCC1 | 82.6 | - | - | - | -
COc1ccc(C2C(C#N)=C(C)NC3=C2C(=O)c2ccccc23)cc1 (stereo unspecified) | - | - | - | - | -
CCCc1n(CC(O)COCc2ccccc2)c2ccccc2[n+]1C (stereo unspecified) | - | - | 34 | - | -
CCOC(=O)CCS(=O)(=O)c1nc(-c2ccccc2)cc(C(F)(F)F)n1 | - | - | - | 39 | -
COCCCNc1nc2ccccc2nc1NS(=O)(=O)c1cc(Cl)ccc1Cl | . | - | . | . | -
Cc1ccccc1C(=O)Nc1cccc(NC(=O)Cn2cnc3c(=O)n(C)c(=O)n(C)c32)c1 | - | - | 42 | 68 | -
O=C(O)c1ccc(NCCc2ccc(Cl)cc2)c([N+](=O)[O-])c1 | - | - | - | - | -
CN(C)c1cc[n+](Cc2c(Cl)cccc2Cl)cc1 | - | - | 80 | 98 | -
COc1ccccc1NNC(=O)c1cccnc1Oc1ccccc1 | . | - | - | - | -
COc1ccc2nc(C)cc(Nc3ccc(C)cc3)c2c1 | . | - | . | . | -
O=C(Nc1cccc(Cl)c1)Nc1ccnc(-c2cccnc2)n1 | 56 | - | - | - | -

High-throughput results deposited in PubChem by several laboratories.
